# High-throughput results from PubChem BioAssay.
# A selection: hits, their analogues and other compounds. The true share with any hit is near 21%.
# CHX counter – counter-screen hit for Shiga toxin inhibitors, cycloheximide | max response, % | 300,000 compounds, 12% hits | cell reporter, cycloheximide protein synthesis inhibition counterscreen; in the data active = max response mostly above about 13%, no sharp cut-off; inactive = mostly below about 14%; note: read at 38.3 µM for the half of the compounds with a filed dose; 0% is about no effect
# NS1 inh – influenza NS1 inhibition | Potency, µM (top dose mostly 46.1 µM), without a hit: at the top dose activity, positive = more growth | 270,000 compounds, 0.4% hits; calls by dose curve; note: potency is the fitted concentration of half-maximal effect; actives are rising curves; nearly all actives have a fitted effect of over 50% in size
#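 Read-out: OD600 growth recovery of NS1-expressing budding yeast. Cells grown overnight at 30C in -URA glucose medium, washed, resuspended and diluted 1:100 in 2% galactose assay medium, pH 6.0. Same strain lacking NS1 served as positive control.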
# Shiga inhibitor – Shiga toxin inhibition | inhibition, % at 38.7 µM | 290,000 compounds, 9.2% hits | AID 2315 | Vero cells, Shiga toxin protein synthesis inhibition reporter; in the data active = inhibition mostly above about 28%, no sharp cut-off; inactive = mostly below about 43%; note: 0% is about no effect
# Pf growth 96h – inhibits malaria parasite growth, 96 h. P. falciparum luciferase reporter growth, 96 h. Potency, µM (highest dose often 28.7 µM), for the others: at the top dose activity change, negative = inhibition, actives largely listed as inhibitors. 320,000 compounds, 6.9% hits; note: potency is the fitted concentration of half-maximal effect; % is set by controls: 0 for no effect and ±100 for the full control effect
#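 Delayed-death screen, second-generation endpoint: infected erythrocytes, 2% hematocrit, 0.05% parasitemia final; 96 hours at 37 C, 5% CO2; luciferase detection reagent; luminescence decrease equals reduced growth.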
# Pf growth 48h – inhibits P. falciparum growth in the first generation, 48 h; P. falciparum luciferase growth in erythrocytes, 48 h; Potency, µM (doses to about 28.7 µM), without a hit: at the highest dose activity change, negative = inhibition, usual class: inhibitors; 310,000 compounds, 5.9% hits; AID 504832; note: potency is the fitted concentration of half-maximal effect; % is set by controls: 0 for no effect and ±100 for the full control effect
#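 Firefly luciferase activity from engineered P. falciparum reports growth; inhibitors lower the luminescent signal. Cultures contained 2% hematocrit erythrocytes at 0.1% final parasitemia.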
# FBPA Giardia inh – Giardia lamblia aldolase inhibition. purified Giardia FBPA. A8B2U2. Potency, µM (series often up to 59.6 µM), for inactives: top-dose activity, negative = inhibition, most hits filed as inhibitors. AID 2451. 290,000 compounds, 0.71% hits; note: potency is the fitted concentration of half-maximal effect; % is set by controls: 0 for no effect and ±100 for the full control effect; nearly all actives have a fitted effect of over 55% in size
# Target sequence (A8B2U2 whole entry, looked up): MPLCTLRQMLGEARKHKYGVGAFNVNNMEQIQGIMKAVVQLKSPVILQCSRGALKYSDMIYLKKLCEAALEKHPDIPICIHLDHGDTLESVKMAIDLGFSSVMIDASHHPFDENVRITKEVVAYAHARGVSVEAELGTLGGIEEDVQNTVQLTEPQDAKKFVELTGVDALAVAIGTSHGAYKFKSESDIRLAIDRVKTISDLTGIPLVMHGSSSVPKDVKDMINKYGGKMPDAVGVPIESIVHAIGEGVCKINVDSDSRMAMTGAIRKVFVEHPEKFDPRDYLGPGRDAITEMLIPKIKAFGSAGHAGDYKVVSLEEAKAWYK
#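 40 nM FBPA preincubated 10 min at RT with compound (up to 57.5 uM final), then substrate plus GAPDH/TPI/NAD/arsenate coupling and diaphorase/resazurin added. Fluorescence read after 20 min at RT, 525/598 nm.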
# * marks the source's active call; other numbers are inactive results; ? = inconclusive; · = not tested or not shown; [ ] = remark or other dose. Unless noted, calls come from the whole dose curve; as a rule, active = well fitted curve in the direction sought with a large enough effect; inconclusive = small, poorly fitted or top-dose-only effect, or another doubt; inactive = no such curve, though single readings can be large; an effect the other way counts as inactive or inconclusive.
SMILES,CHX counter,NS1 inh,Shiga inhibitor,Pf growth 96h,Pf growth 48h,FBPA Giardia inh
CC(C)CCC1(CCNC(C)c2cccs2)CCOC(C)(C)C1 (stereo not given),5,-8%,-3,13µM*,?,6%
COc1cc(/C=N/N2C(=O)c3ccccc3C2=O)ccc1O,20*,2%,0,0%,36%,2%
CS(=O)(=O)/C(C#N)=C\c1cnc(S(=O)(=O)c2ccccc2)s1,31*,-40%,36,-8%,30%,?
C/C(=N\NC(=O)c1ccc(C)cc1)c1c(C)[nH]n(-c2ccccc2)c1=O,30*,-38%,99,15µM*,-4%,13%
COc1ccc(CN=C(N)N=C(N)N)cc1Cl,-1,·,-14,24%,?,0%
O=C1NC(=S)NC(=O)C1C/C=C/c1ccccc1,-3,10%,3,16%,·,-9%
Cc1cc(=O)oc2cc(OCC(=O)N3CC[C@@]4(O)CCCC[C@H]4C3)ccc12,-2,7%,-8,-50%,39%,13%
CC(=O)c1ccc2c(c1)Cc1cc(C(C)=O)ccc1-2,31*,7%,134*,5.2µM*,271%,4%
COc1ccccc1C(=O)C1CCCN(C(=O)c2cccc(Cn3cccn3)c2)C1 (stereo not given),1,9%,-29,?,?,·
CCCN(CC(=O)Nc1ccc(Cl)cc1Cl)C(=O)/C=C/c1ccco1,77*,-23%,174*,-11%,65%,0%
O=C(Nc1ccc2ccccc2c1)NC1CCS(=O)(=O)C1 (stereo not given),14*,2%,88,5%,50%,-1%
Cc1cc(C)nc(N/N=C/c2cccc3ccccc23)n1,47*,-23%,15,-26%,63%,-30%
S=c1nccc(-c2ccc3c(c2)CCO3)[nH]1,-3,15%,-7,-9%,24%,-13%
O=C(CN1CCN(S(=O)(=O)c2ccc(F)cc2)CC1)NCC1(N2CCOCC2)CCCCC1,·,·,·,-15%,?,·
Cc1cccc(-n2ncc(C(=O)NC3CCCC3)c2C2CCN(C(=O)OC(C)(C)C)CC2)c1,1,12%,13,?,1.5µM*,4%
CCN(CC(=O)Nc1cccc(OC)c1)C(=O)c1cnc(Cl)c(Cl)c1,-2,12%,-3,21%,3%,-15%
CCOC(=O)N1CC=C2C(C#N)=C(N)C(C#N)(C#N)[C@H](c3ccc(OCC)c(OCC)c3)[C@H]2C1,1,5%,23,8%,5.2µM*,-18%
Cc1cc(N2CCN(C(=O)c3ccco3)CC2)n2nc(C)c(-c3ccccc3)c2n1,11,5%,3,-29%,12µM*,-1%
Cc1ccc(S(=O)(=O)N(CC(O)CN2CCOCC2)c2cccc([N+](=O)[O-])c2)cc1 (stereo not given),-1,-4%,-11,-1%,-3%,4%
O=C(N/N=C/C=C/c1ccccc1)c1cnccn1,13*,0%,30,9%,·,0%
O=C(Nc1cccc2ccccc12)N1CCCN(c2c(Cl)cncc2Cl)CC1,-1,-5%,-7,5.9µM*,?,1%
COC(=O)c1cnc(Oc2c(Cl)cc(N)cc2Cl)cc1C(F)(F)F,0,-62%,18,29%,7%,-14%
Cc1ccc(N2CCN(C(=S)c3ccc(-c4ccccc4[N+](=O)[O-])o3)CC2)cc1,-2,9%,1,16%,5%,-12%
CCO[C@@H]1OC(C(=O)O)=C[C@H](c2ccc3c(c2)OCO3)[C@H]1CCCO,-2,4%,8,42%,30%,9%
Cc1ccc2cc(CN(CCN3CCOCC3)C(=O)NCc3ccccc3)c(=O)[nH]c2c1C,-6,2%,-9,?,?,2%
SMILES,CHX counter,NS1 inh,Shiga inhibitor,Pf growth 96h,Pf growth 48h,FBPA Giardia inh
CCCSc1ccc(C(=O)Nc2ccc(Cl)cc2)cn1,28*,1%,43,24%,8%,1%
CC(=O)Nc1sc(NC(=O)c2ccc([N+](=O)[O-])cc2)nc1-c1cccs1,6,-3%,10,?,?,2%
COc1cc2c3c(c1OC)C1(C=CC(=O)C=C1)CC3N(C(=O)c1ccccc1)CC2 (stereo not given),-1,-1%,9,?,?,-1%
COc1ccc(C)cc1NC(=O)CCS(=O)(=O)c1ccc2c(c1)oc(=O)n2C,-12,0%,-2,-4%,5%,·
O=C(CC(=O)c1c(F)cccc1Cl)c1ccccc1O,55*,-110%,52*,?,12µM*,-9%
COc1ccccc1NC(=O)Cc1nnc(SCC(=O)NC2=NCCS2)n1C,2,8%,16,-1%,-10%,-5%
O=C(Nc1cccc(Cl)c1)c1ccc(OC(=S)N2CCOCC2)cc1,39*,·,103*,-11%,370%,0%
CC1(C)CC(=O)c2c(O)cc(OCc3ccc([N+](=O)[O-])cc3)cc2O1,20,?,40,213%,69%,1%
C=C(C)c1cccc(C(C)(C)NC(=O)Nc2cc(C)ccn2)c1,30*,-6%,92*,?,16%,3%
O=P(Cc1cc(Br)cc(Br)c1OCCO)(c1ccccc1)c1ccccc1,-3,-4%,10,-16%,-3%,-3%
CCc1cccc(N=c2c([N+](=O)[O-])nn(-c3ccc(Cl)cc3)n2O)c1,2,-2%,21,·,?,-20%
O=[As](O)(O)c1ccc(N=Nc2ccc([As](=O)(O)O)cc2)cc1,·,0%,·,·,·,·
COc1ccc(S(=O)(=O)N2CCN(C(=O)c3cc(-c4ccccc4OC)n[nH]3)CC2)cc1,-2,19%,7,-2%,1.3µM*,-9%
CCN(CC)S(=O)(=O)c1ccc(N2CCOCC2)c(NC(=O)C(C)(C)C)c1,6,-66%,-4,?,75%,5%
CC(=O)Nc1ccc(-c2nnc(SCC(=O)NCc3ccco3)n2C)cc1,-3,7%,2,6.6µM*,·,2%
Cc1ccc(-c2cc(C(=O)Nc3ccc(S(=O)(=O)Nc4cc(C)on4)cc3)c3ccccc3n2)c(C)c1,-1,16%,9,7.4µM*,?,4%
Cc1ccccc1CC1(CO)CCCN(Cc2ccn[nH]2)C1 (stereo not given),2,-2%,-14,12µM*,2%,4%
Cc1ccc2c(c1)-c1cc(C)nn1C(c1ccc3c(c1)OCO3)N2 (stereo not given),16*,-52%,29,?,-22%,8%
O=C(CN1CCCCCC1)Nc1cccc2c1OCO2,1,-11%,1,1µM*,5%,-1%
CC(C)Cn1c(N)c(-c2nc(C(C)C)c(C(=O)c3ccccc3F)s2)c(=O)n(C)c1=O,-4,0%,-6,?,7%,0%
O=C(Nc1ccc(O)cc1)c1ccc(C(=O)c2ccccc2)o1,23,-5%,55*,·,?,-8%
Cc1ccc2c(c1)COc1c3ccc(C(=O)NCCO)cc3nn1-2,61*,-5%,74*,16%,279%,-1%
C#Cc1ccc(CN2CCC(C(=O)Nc3ccc(Oc4ccccc4)nc3)CC2)cc1,-1,-4%,-2,2.3µM*,?,·
O=C(COC(=O)CNC(=O)c1ccccc1F)NC12CC3CC(CC(C3)C1)C2,·,·,·,-21%,-8%,·
O=C(c1cc2nc(-c3ccccc3)cc(-c3ccccc3)n2n1)N1CCN(C(=O)c2ccco2)CC1,9,-29%,-8,-24%[5.75 µM],?,-3%
O=C(Nc1cccc2ccccc12)c1ccc(Cn2cc(Cl)cn2)cc1,-1,1%,-19,13µM*,?,-8%
[O-][n+]1ccc(C(O)c2ccccc2)cc1 (stereo not given),-1,3%,·,2%,20%,7%
